# From the supplement of paper PMC6522484
# ± gives the standard deviation of the averaged measurements.
# Legend:
# DLD1 [1] = experiment: cell viability (CellTiter-Glo) relative to plate median (fraction of plate median); higher = more viable cells; details: 5 µM; treatment time 24 h; reporter: 7TFP
# Method in brief: (§1)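 Colorectal cancer cell lines stably carrying lentiviral TCF/Wnt firefly luciferase reporters (7TFP or TCF4/Wnt) were plated in 384-well plates and, 24 h later, given library compounds at a final 5 µM for 24 h. Firefly luciferase or CellTiterGlo luminescence was read on parallel plates with a Tecan F500 reader. Each well's signal was normalised to the plate median in webcellHTS2 (additive, without log transformation). Values are the mean of two independent replicates.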
# HCT116 [2] = experiment: as above; details: 5 µM; treatment time 24 h; reporter: TCF4/Wnt
# Method in brief: as §1
# SW480 [3] = experiment: as above; details: 5 µM; treatment time 24 h; reporter: 7TFP
# Method in brief: as §1
# DLD1 [4] = experiment: TCF/Wnt firefly luciferase reporter signal relative to plate median (fraction of plate median); higher = higher Wnt reporter signal; details: 5 µM; treatment time 24 h; reporter: 7TFP
# Method in brief: as §1
# SW480 [5] = experiment: as above; details: 5 µM; treatment time 24 h; reporter: 7TFP
# Method in brief: as §1
# DLD1 [6] = experiment: cell viability (CellTiter-Glo) relative to plate median (fraction of plate median); higher = more viable cells; details: 10 µM, treatment time 24 h
# Method in brief: (§2)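 In 384-well plates, colorectal cancer lines with stable lentiviral 7TFP or TCF4/Wnt firefly luciferase reporters were seeded and, 24 h later, given kinase inhibitor library compounds at a final 10 µM for 24 h. A Tecan F500 reader measured firefly luciferase on one plate and CellTiterGlo on a parallel plate. Reported figures are two-replicate means of well signals normalised to the plate median, computed additively in webcellHTS2 without log transformation.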
# HCT116 [7] = experiment: as above; details: 10 µM; treatment time 24 h; reporter: TCF4/Wnt
# Method in brief: as §2
# SW480 [8] = experiment: as above; details: 10 µM; treatment time 24 h; reporter: 7TFP
# Method in brief: as §2
# DLD1 [9] = experiment: TCF/Wnt firefly luciferase reporter signal relative to plate median (fraction of plate median); higher = higher Wnt reporter signal; details: 10 µM, treatment time 24 h
# Method in brief: as §2
# HCT116 [10] = experiment: as above; details: 10 µM; treatment time 24 h; reporter: TCF4/Wnt
# Method in brief: as §2
# SW480 [11] = experiment: as above; details: 10 µM; treatment time 24 h; reporter: 7TFP
# Method in brief: as §2
smiles,measurement,setting,value
CN[C@@H](C)[C@@H](O)c1ccccc1,cell viability,DLD1 [1],0.9265 ± 0.0021
same,cell viability,HCT116 [2],1.02 ± 0.035
same,cell viability,SW480 [3],0.978 ± 0.06
same,TCF/Wnt firefly luciferase reporter signal,DLD1 [4],0.993 ± 0.067
same,TCF/Wnt firefly luciferase reporter signal,SW480 [5],1.03 ± 0.064
COc1ccc(C(=O)N2CCCC2=O)cc1,cell viability,DLD1 [1],1.01 ± 0.018
same,cell viability,HCT116 [2],0.957 ± 0.025
same,cell viability,SW480 [3],1.045 ± 0.0071
same,TCF/Wnt firefly luciferase reporter signal,DLD1 [4],1.08 ± 0.021
same,TCF/Wnt firefly luciferase reporter signal,SW480 [5],1.07 ± 0.014
COc1cc2c(cc1O)C[C@H]1c3c(cc(O)c(OC)c3-2)CCN1C,cell viability,DLD1 [1],1.02 ± 0.095
same,cell viability,HCT116 [2],1.06 ± 0.086
same,cell viability,SW480 [3],1.12 ± 0.13
same,TCF/Wnt firefly luciferase reporter signal,DLD1 [4],0.882 ± 0.033
same,TCF/Wnt firefly luciferase reporter signal,SW480 [5],1.01 ± 0.17
CCCN1C[C@H](CSC)C[C@@H]2c3cccc4[nH]cc(c34)C[C@H]21,cell viability,DLD1 [1],0.934 ± 0.0057
same,cell viability,HCT116 [2],0.986 ± 0.049
same,cell viability,SW480 [3],0.863 ± 0.086
same,TCF/Wnt firefly luciferase reporter signal,DLD1 [4],1
same,TCF/Wnt firefly luciferase reporter signal,SW480 [5],1.015 ± 0.0071
CC[C@H]1CN2CCc3cc(OC)c(OC)cc3[C@@H]2C[C@@H]1C[C@H]1NCCc2cc(OC)c(OC)cc21,cell viability,DLD1 [1],0.984 ± 0.094
same,cell viability,HCT116 [2],0.815 ± 0.3
same,cell viability,SW480 [3],0.902 ± 0.059
same,TCF/Wnt firefly luciferase reporter signal,DLD1 [4],0.615 ± 0.1
same,TCF/Wnt firefly luciferase reporter signal,SW480 [5],0.608 ± 0.064
C[C@@H]1CC[C@]2(NC1)O[C@H]1C[C@H]3[C@@H]4CC=C5C[C@@H](O)CC[C@]5(C)[C@H]4CC[C@]3(C)[C@H]1[C@@H]2C,cell viability,DLD1 [1],0.943 ± 0.011
same,cell viability,HCT116 [2],0.904 ± 0.035
same,cell viability,SW480 [3],0.957 ± 0.044
same,TCF/Wnt firefly luciferase reporter signal,DLD1 [4],0.963 ± 0.037
same,TCF/Wnt firefly luciferase reporter signal,SW480 [5],0.978 ± 0.016
CN[C@@H]1C[C@H]2O[C@@](C)([C@@H]1OC)n1c3ccccc3c3c4c(c5c6ccccc6n2c5c31)C(=O)NC4 [Staurosporine],cell viability,DLD1 [6]; reporter: 7TFP,0.617 ± 0.047
same,cell viability,DLD1 [6]; reporter: TCF4/Wnt,0.701 ± 0.067
same,cell viability,HCT116 [7],0.23 ± 0.13
same,cell viability,SW480 [8],0.68 ± 0.25
same,cell viability,DLD1 [1],0.837 ± 0.027
same,cell viability,HCT116 [2],0.712 ± 0.0099
same,cell viability,SW480 [3],1.14 ± 0.035
same,TCF/Wnt firefly luciferase reporter signal,DLD1 [4],0.583 ± 0.023
same,TCF/Wnt firefly luciferase reporter signal,SW480 [5],0.965 ± 0.045
same,TCF/Wnt firefly luciferase reporter signal,DLD1 [9]; reporter: 7TFP,0.204 ± 0.069
same,TCF/Wnt firefly luciferase reporter signal,DLD1 [9]; reporter: TCF4/Wnt,0.2 ± 0.04
same,TCF/Wnt firefly luciferase reporter signal,HCT116 [10],0.103 ± 0.0065
same,TCF/Wnt firefly luciferase reporter signal,SW480 [11],0.346 ± 0.19
Cc1ccccc1-n1c(Cn2ncc3c(N)ncnc32)nc2cccc(C)c2c1=O,cell viability,DLD1 [6]; reporter: 7TFP,1.07 ± 0.028
same,cell viability,DLD1 [6]; reporter: TCF4/Wnt,1.03
same,cell viability,HCT116 [7],1.22 ± 0.21
same,cell viability,SW480 [8],1 ± 0.036
same,TCF/Wnt firefly luciferase reporter signal,DLD1 [9]; reporter: 7TFP,1.11 ± 0.13
same,TCF/Wnt firefly luciferase reporter signal,DLD1 [9]; reporter: TCF4/Wnt,0.77 ± 0.022
same,TCF/Wnt firefly luciferase reporter signal,HCT116 [10],0.604 ± 0.42
same,TCF/Wnt firefly luciferase reporter signal,SW480 [11],0.879 ± 0.2
C[CH2][Hg][S]c1ccccc1C(=O)[O-].[Na+],cell viability,DLD1 [1],0.303 ± 0.39
same,cell viability,HCT116 [2],0.378 ± 0.36
same,cell viability,SW480 [3],0.0225 ± 0.0017
same,TCF/Wnt firefly luciferase reporter signal,DLD1 [4],0.274 ± 0.37
same,TCF/Wnt firefly luciferase reporter signal,SW480 [5],0.0216 ± 0.0027
O=C(O)CF,cell viability,DLD1 [1],0.951 ± 0.049
same,cell viability,HCT116 [2],0.968 ± 0.059
same,cell viability,SW480 [3],1.035 ± 0.0071
same,TCF/Wnt firefly luciferase reporter signal,DLD1 [4],1.05 ± 0.014
same,TCF/Wnt firefly luciferase reporter signal,SW480 [5],1.07 ± 0.042
O=C(NC(=O)c1c(F)cccc1F)Nc1ccc(Cl)cc1,cell viability,DLD1 [1],1.01 ± 0.021
same,cell viability,HCT116 [2],0.939 ± 0.07
same,cell viability,SW480 [3],1.01 ± 0.016
same,TCF/Wnt firefly luciferase reporter signal,DLD1 [4],0.914 ± 0.18
same,TCF/Wnt firefly luciferase reporter signal,SW480 [5],0.876 ± 0.044
CC(=O)O[C@H]1CC[C@@]2(C)[C@H](CC[C@@H]3[C@@H]2CC[C@]2(C)[C@@H](C4=CC(=O)OC4)[C@@H](OC(C)=O)C[C@]32O)C1,cell viability,DLD1 [1],0.633 ± 0.0092
same,cell viability,HCT116 [2],0.723 ± 0.06
same,cell viability,SW480 [3],0.82 ± 0.086
same,TCF/Wnt firefly luciferase reporter signal,DLD1 [4],0.277 ± 0.1
same,TCF/Wnt firefly luciferase reporter signal,SW480 [5],0.592 ± 0.088
